The source of these data is PubChem BioAssay (NCI).

“And” between values parts separate entries of the source, which are not always exact repeats. Identical values can stand only once. Compounds without any hit were thinned out: in the full panel of roughly 83,000, 20% have a hit.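 Cells were grown in 96-well plates and exposed to the test compound at a single concentration for 48 hours; results are reported as percent growth, with values below 10 considered active.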 The source made the active and inactive calls.

This test relates to MDA-MB-468 breast. Nature of the test: NCI-60 one-dose screen, 48 h (100 = growth as untreated, 0 = no growth, -100 = all killed). As to conditions: 10 µM unless noted.
Consider `CC[C@@H]1NC(=O)[C@@H]2CCCCN2C(=O)[C@@H]2CCCN2C(=O)[C@@H](NC(=O)[C@H](Cc2cc(F)cc(F)c2)NC(=O)Nc2ccc(C3CC3)cc2F)[C@H](C)OC(=O)[C@@H]2C[C@@H](C)CN2C1=O`, for which the growth is -33.6% (active). Under `O=C(N/N=C/c1ccc2c(c1)OCO2)c1ccncc1` stands 116% (inactive) and 124% (inactive); under `CC1=CNNc2c3ncnc-3ncn21`, 95.1% (inactive); under `O=C(Nc1ccccc1Cl)Oc1ccc(-c2ccccc2)cc1`, 115% (inactive). Under `O=c1[nH]c2c(ccc3cnccc32)c2c1CCC2` stands -60.5% (active). Under `COC(=O)[C@]12CC[C@@H](C)[C@H](C)[C@@H]1C1=CC(=O)[C@@H]3[C@@]4(C)C[C@@H](O)[C@H](O)[C@@]5(C)COC(=C45)C[C@@]3(C)[C@]1(C)CC2` stands 44.2% (inactive). In the case of `CCOC(=O)Nc1nc2ccccc2[nH]1`, the growth was 99.4% (inactive) and 26.8% (inactive). Under `COc1ccc(NC(=O)CSc2nnc(-c3ccc4nc(-c5ccc(OC)c(OC)c5)[nH]c4c3)o2)cc1OC` stands 92.7% (inactive); under `CN1CCN(Cc2ccc(NC(=O)c3cncc(C#Cc4cncc5ncccc45)c3)cc2C(F)(F)F)CC1`, 43.5% (inactive). The figure for `COc1ccc(-c2nnc(SCc3ccc(O)c4ncccc34)n2-c2ccccc2)cc1` is 10.3% (inactive).

For `O=c1oc2ccc(-c3ccc(F)cc3F)cc2c(=O)n1-c1ccc(F)c(F)c1`, the growth is -10.8% (active).

Turning to `CCCCOC(=O)c1ccccc1O`, the growth is 95.7% (inactive). Under `Cc1cc(O)c2c(c1)C1OC(=O)CCCCCN1C1=C2C(=O)c2cccc(OC3CC(O)C(O)C(C)O3)c2C1=O` (configuration not stated) stands 58.3% (inactive); under `O=C1Nc2ccccc2C12Nc1cc(Cl)ccc1S2` (configuration not stated), 105% (inactive). For the molecule `Cc1[nH]nc2c(=S)[nH]c(=O)[nH]c12`, the growth was 101% (inactive). Under `Cc1nc2ccc(Nc3nc(Cl)nc(N4CCOCC4)n3)cc2n1Cc1ccccc1` stands 62.2% (inactive).

For the molecule `Nc1nc(-c2cccc([N+](=O)[O-])c2)c(N=Nc2ccccc2[N+](=O)[O-])s1`, the growth is 74.8% (inactive). The figure for `N#Cc1c(-c2cccc(Cl)c2)cc(-c2cccnc2)[nH]c1=O` is 49.3% (inactive); for `Cc1[nH]c2ccc(F)cc2c1CCNC(=O)C1CCN(C(=O)c2ccccc2)CC1` it is 87.7% [25 µM] (inactive); for `Cc1c(O)cc(-c2cnc(Nc3ccccc3)s2)c(O)c1C` it is 57.4% (inactive). The figure for `NNc1nnc2nc(Nc3ccccc3)nc(Nc3ccc(S(N)(=O)=O)cc3)n12` is 126% (inactive); for `S=C(SSC(=S)N1CCOCC1)N1CCOCC1` it is 106% (inactive).

Take `COc1ccc(C(=O)/C=C/c2ccc(Cl)cc2)cc1S(=O)(=O)Nc1c(N)nc(SC)[nH]c1=O`: the growth was 47.3% (inactive). The figure for `Nc1cccc2c(=S)c3ccccc3[nH]c12` is 86.1% (inactive).

With `Clc1ccc2c(c1)C(Br)c1cc(Cl)cc(Cl)c1-2` (configuration not stated), the growth is 96.7% (inactive).

In the case of `CN(C)c1ccc(/C=N/Nc2nc(N/N=C/c3ccc(N(C)C)cc3)nc(N3CCOCC3)n2)cc1`, the growth is 97.8% (inactive).

For the molecule `N#C/C(=C1C=C/C(=N/O)C(Cl)=C/1)c1ccc(Cl)cc1`, the growth is -8.37% (active). As for `Oc1ccc(-c2nc3ccc(/C(=N\N=C\c4ccc(Cl)cc4)c4ccccc4)cc3[nH]2)cc1`, the growth is 79.5% (inactive). For the molecule `C[n+]1cc2cc(C(N)=O)[nH]c3c(=N)c(Cl)c(N)c1c23`, the growth is 53.3% (inactive).

For `COc1ccc(CNC(=O)[C@H](O)[C@@H](N)Cc2ccccc2)cc1`, the growth was 106% (inactive). Under `Cc1cc(NS(=O)(=O)c2ccccc2)c(OS(=O)(=O)c2ccccc2)cc1C` stands 102% (inactive); under `COc1cccc(Cn2c(-c3nonc3NC(C)=O)nc3ccccc32)c1`, -7.42% (active); under `Oc1ccccc1-c1nnc(COc2ccc(Cl)cc2Cl)o1`, 58.7% (inactive). Regarding `CCOc1ccccc1-n1c(CN2CCN(C(=O)COc3ccc(CNCCCCCCN4C5CCCC4CC(OC(=O)Nc4cc(C)ccc4OC)C5)cc3)CC2)nc2ccccc2c1=O` (configuration not stated), the growth was -79.1% (active). Under `CC1=C([Se]CC(OC(=O)CC[Se]c2ccccc2)C(=O)NCCCCCC(=O)OCc2ccccc2)C(=O)c2ccccc2C1=O` (configuration not stated) stands -7.59% (active); under `O=C(CNC(=O)c1cccc2ccccc12)Nc1ccccc1Oc1ccc(O)cc1`, 27.5% [5 µM] (inactive). Under `Nc1ccc(-c2cccs2)cc1NC(=O)c1ccc(CCCC(=O)Nc2ccc(C3CC3N)cc2)cc1` (configuration not stated) stands 69.6% (inactive).
